# Compounds with a hit are over-represented: about 10% of the library has one in this group of screens.
# BAZ2B inh = qHTS Assay for Inhibitors of BAZ2B | AID 504333, 2011 | Potency, µM (doses to about 114 µM), for the others: top-dose activity change, negative = inhibition, most hits filed as inhibitors | AlphaScreen BAZ2B-H3K14Ac peptide displacement | Bromodomain adjacent to zinc finger domain protein 2B (Homo sapiens), Q9UIF8 | hit rate 4.4% among 360,000; note: % is set by controls: 0 for no effect and ±100 for the full control effect; nearly all actives have a fitted effect of over 60% in size
#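 AlphaScreen displacement: compounds (up to 110uM) incubated 30 min at room temperature with a preformed 50 nM BAZ2B/50 nM biotinylated H3K14Ac peptide complex in PBS pH 7.4 with Tween-20. Donor and acceptor beads at 10 ug/mL final added, 20 min light-protected before reading.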
# JMJD2A Tudor = qHTS Assay for Inhibitors of JMJD2A-Tudor Domain. Lysine-specific demethylase 4A (Homo sapiens), O75164. AlphaScreen JMJD2A-Tudor / H3K4me3 peptide binding. Potency, µM (doses to about 114 µM), without a hit: top-dose activity change, negative = inhibition, usual class: inhibitors. hit rate 4.4% among 390,000; note: % is set by controls: 0 for no effect and ±100 for the full control effect; nearly all actives have a fitted effect of over 50% in size
# G9a block = qHTS Assay for Inhibitors of Histone Lysine Methyltransferase G9a. Histone-lysine N-methyltransferase EHMT2 (Homo sapiens), Q96KQ7. G9a H3K9 monomethylation, AlphaScreen, 2 h. Potency, µM (highest dose often 102 µM), without a hit: top-dose activity, negative = inhibition, usual class: inhibitors. hit rate 8.8% among 350,000. AID 504332, 2011; note: % is set by controls: 0 for no effect and ±100 for the full control effect; nearly all actives have a fitted effect of over 75% in size
#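 Readings reflect AlphaScreen signal from monomethyl-H3K9 antibody detection. HMT at 20 nM; substrate b-H3K9 500 nM; cofactor SAM 20 uM; 2 h RT reaction; compounds tested as titrations in qHTS with 15 min preincubation.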
# GLS inhibitor = qHTS for Inhibitors of Glutaminase (GLS) | Glutaminase kidney isoform, mitochondrial (Homo sapiens), O94925 | GLS enzymatic activity, qHTS titration | Potency, µM (doses to about 45.5 µM), for inactives: at the top dose activity change, negative = inhibition, most hits filed as inhibitors | hit rate 0.21% among 410,000 | AID 624170, 2012; note: % is set by controls: 0 for no effect and ±100 for the full control effect
# Target sequence (O94925 whole entry, looked up, canonical isoform): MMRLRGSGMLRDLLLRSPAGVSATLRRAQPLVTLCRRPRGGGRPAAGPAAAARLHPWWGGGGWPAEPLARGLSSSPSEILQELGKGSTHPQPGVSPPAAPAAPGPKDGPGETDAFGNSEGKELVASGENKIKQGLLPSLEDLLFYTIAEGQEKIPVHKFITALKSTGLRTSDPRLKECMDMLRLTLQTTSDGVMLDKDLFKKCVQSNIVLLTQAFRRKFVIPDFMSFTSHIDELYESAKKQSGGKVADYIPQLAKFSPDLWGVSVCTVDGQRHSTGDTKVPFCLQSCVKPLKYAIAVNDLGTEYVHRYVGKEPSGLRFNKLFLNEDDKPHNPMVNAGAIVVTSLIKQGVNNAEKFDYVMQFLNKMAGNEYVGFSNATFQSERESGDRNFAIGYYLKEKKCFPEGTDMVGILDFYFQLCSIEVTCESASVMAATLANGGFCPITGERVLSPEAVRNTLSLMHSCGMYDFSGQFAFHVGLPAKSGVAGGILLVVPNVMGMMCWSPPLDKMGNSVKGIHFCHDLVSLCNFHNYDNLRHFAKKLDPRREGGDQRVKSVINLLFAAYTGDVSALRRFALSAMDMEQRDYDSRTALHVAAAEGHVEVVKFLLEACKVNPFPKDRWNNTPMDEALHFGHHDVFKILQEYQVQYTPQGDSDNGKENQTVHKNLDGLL
#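 Compounds were pin-transferred onto hKGA, after which L-glutamine (1 mM solution) and a detection mix of glutamate oxidase, HRP and Amplex Red were added. Initial and 30 min RT fluorescence reads were collected.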
# HP1b chromo inh = HTS for Inhibitors of HP1-beta Chromodomain Interactions with Methylated Histone Tails; Chromobox protein homolog 1 (Homo sapiens), P83916; AlphaScreen HP1-beta / biotin-H3K9me3 peptide binding; Potency, µM (top dose mostly 114 µM), inactives show top-dose activity change, negative = inhibition, actives largely listed as inhibitors; hit rate 0.56% among 390,000; AID 540317, 2011; note: nearly all actives have a fitted effect of over 70% in size
#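 AlphaScreen: HP1-beta (50 nM) preformed 30 min with biotin-H3(1-18)K9me3 peptide (50 nM) in PBS pH 7.4, 0.01% Tween-20. Compound added for 30 min at RT, then streptavidin donor/nickel chelate acceptor beads (10 ug/mL) for 30 min.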
# The depositor's hits bear a star; ? = inconclusive; / = not tested or not shown; [ ] = remark or other dose. Calls come from the whole dose curve; as a rule, active = well fitted curve in the direction sought with a large enough effect; inconclusive = small, poorly fitted or top-dose-only effect, or another doubt; inactive = no such curve, though single readings can be large; an effect the other way counts as inactive or inconclusive. Potency is the fitted concentration of half-maximal effect.
SMILES,BAZ2B inh,JMJD2A Tudor,G9a block,GLS inhibitor,HP1b chromo inh
CN(C[C@H](Cc1ccccc1)N(C[C@H](Cc1cccc2ccccc12)N(CCc1ccccc1)N=O)N=O)N=O,71µM*,?,?,5%,7%
Cc1ncc(C[n+]2csc(CCOC(=O)C34CC5CC(CC(C5)C3)C4)c2C)c(N)n1,-34%,-5%[11.4 µM],-3%,-4%,39%
CCOc1ccc(N2C(=O)CC(N3CCN(C(=O)CN4CCCC4)CC3)C2=O)cc1 (stereo not given),-24%,-11%,?,-1%,34%
CC(=O)Nc1nc2n(n1)C(c1ccccc1)C=C(c1ccccc1)N2 (stereo not given),79µM*,89µM*,?,-7%,40%
O=C(NC(=S)Nc1ccccc1)c1cccs1,-35%,-20%,-12%[59 µM],-3%,-6%
Cn1c(SCc2ccc(F)cc2)nc2ccc(C(=O)NCc3ccc(F)cc3)cc21,2%,-20%,6%[59 µM],-2%,23%
CCOc1ccccc1N(CC(=O)Nc1cc(OC)ccc1OC)S(C)(=O)=O,-29%,-17%,-42%[59 µM],-17%,17%
Cc1cc(C)c(OCCCCn2cnc3ccccc3c2=O)c(C)c1,18%,1%,/,2%,56%
O=C(O)c1cc([N+](=O)[O-])c(NCCC2=CCCCC2)c([N+](=O)[O-])c1,-27%,-32%,50µM*,13%,-4%
COc1cc(/C=N/n2c(-c3ccccc3)n[nH]c2=S)cc(OC)c1O,-12%,3.2µM*,0.71µM*,4.5µM*,-13%
COc1ccc2nc(NC(=O)C3CCN(S(=O)(=O)c4cccs4)CC3)sc2c1,-4%,100µM*,3%[59 µM],7%,17%
COc1cc(C=NNC(=O)c2ccccc2-n2cccc2)ccc1O,/,-21%,/,13µM*,7%
COc1cccc(CCNC(=O)c2ccc(C#N)cc2)c1,4%,-4%,/,-8%,30%
COc1ccc(OC)c(/C=N/Nc2nc(C)cc(=O)[nH]2)c1,50µM*,-35%,45µM*,3%,21%
CCc1ccc(C(=O)COC(=O)c2ccc(-c3nnc(-c4ccccc4)o3)cc2)cc1,0%,-13%,-6%,-9%,26%
COc1cc(/C=C2\SC(=S)N(NC(=O)c3ccccc3OC)C2=O)ccc1O,20µM*,?,16µM*,18%,25µM*
Fc1ccc(N/N=C2/CC(c3ccccc3)Oc3ccccc32)c(F)c1 (stereo not given),?,?,10µM*,2%,-21%
COC(=O)CSC1=C(C#N)C(c2ccc(C)o2)CC(=O)N1 (stereo not given),-23%,-11%,18%[12.7 µM],18%,23%
Cc1ccc(CSC2=Nc3ccccc3C3=NC(CCC(=O)NCc4ccco4)C(=O)N23)cc1 (stereo not given),?,-32%,?,-4%,?
O=C(NC1CCCC1)C1CCN(C(=O)NCc2ccccc2)CC1,-13%,-6%,-2%[59 µM],3%,52%
O=C1C(=O)N(CCCn2ccnc2)C(c2cccnc2)/C1=C(/O)c1ccc(F)cc1 (stereo not given),?,?,-8%[59 µM],-13%,18%
C=C1CC23C[C@H]4[C@@H]5[C@@]6(C)C[C@H](OC(=O)c7ccccc7)[C@@H](OC(C)=O)[C@]57[C@@H]2[C@@H](OC(C)=O)[C@H]1[C@@H](O)[C@H]3[C@H]7N4C6,/,/,29%[21.5 µM],/,/
CC(C)Nc1nc(-c2ccccc2F)c2sc(-c3ccccc3)cc2n1,/,/,/,4%,/
COc1ccc(OC)c(-n2c(C)ccc2-c2ccc(S(C)(=O)=O)cc2)c1,45µM*,?,?,1%,-11%
Cc1cccc(Nc2nc(NCc3ccco3)c3ccccc3n2)c1,?,?,18µM*,0%,-10%
SMILES,BAZ2B inh,JMJD2A Tudor,G9a block,GLS inhibitor,HP1b chromo inh
O=C(C1=C(O)C(=O)N(Cc2ccccc2)C1c1ccncc1)c1ccco1 (stereo not given),3%,?,40µM*,8%,16%
CC(=O)C1=C(O)C(=O)N(c2cccc(C(=O)O)c2)C1c1ccc(F)cc1 (stereo not given),?,?,25µM*,19%,18%
COc1ccc(C(=O)N/N=C/c2ccc(OC)c(CN3CCN(c4ccc(F)cc4)CC3)c2)cc1,2%,?,4%[59 µM],19%,-12%
Cn1c(=S)n(C)c2ccccc21,-18%,8%,-7%[59 µM],2%,62%
CCc1ccc(C2C(C#N)=C(N)SC(N)=C2C#N)cc1,?,?,8.9µM*,-15%,4%
COC(=O)C1=C(C)N(Cc2cccnc2)C(=O)/C1=C\c1cccs1,28µM*,/,/,/,/
O=C(NCc1ccco1)c1cc2c(s1)CSC2,50µM*,32µM*,?,-1%,50µM*
COc1ccc(NCc2ccc3c(c2)OCO3)cc1Cl,40µM*,45µM*,?,-6%,?
CCCc1cc(=O)oc2cc(OCC(=O)Nc3ccc(S(N)(=O)=O)cc3)ccc12,45µM*,-33%,/,-4%,-1%[57 µM]
Cc1cc(C)nc(SCNC(=O)c2ccc(Cl)cc2)n1,-10%,?,50µM*,-20%,41%
O=C(O)c1cccnc1Nc1cccc(C(F)(F)F)c1,79µM*,6%,11%[59 µM],5%,21%
Nc1c(N2CCCC2)c2ccccc2oc1=O,-33%,-15%,-23%,0%,25%
Cc1ccc2nc(NC(=O)C3CCCN(S(=O)(=O)c4cccc5nsnc45)C3)sc2c1 (stereo not given),-39%,?,35µM*,0%,-3%
O=C(Nc1ccc(F)cc1)NC1(C(=O)NCc2ccc3c(c2)OCO3)CCCCC1,4%,-25%,-11%[59 µM],6%,13%
Cc1ccc(S(=O)(=O)c2nc(-c3ccccc3)oc2N2CCN(c3ccccc3)CC2)cc1,-20%,-28%,-32%[59 µM],-5%,-13%
COc1cc(C)c(CNc2ccc(OC)c(OC)c2)cc1C,45µM*,/,?,/,/
CCOC(=O)CN1C(=O)S/C(=C/c2ccc3c(c2)n(C)c(=O)n3C)C1=O,-3%,-31%,5%[59 µM],1%,7%
O=C(N/N=C/c1ccc(N2CCCC2)c([N+](=O)[O-])c1)c1cccnc1,?,-22%,?,-6%,-5%
N#CC1=C(N)SC(N)=C(C#N)C1c1ccc(C(F)(F)F)cc1,-31%,/,2.5µM*,/,/
CCOC(=O)c1nn(-c2ccccc2)c(=O)cc1OCC(=O)Nc1cc(C)ccc1OC,-6%,-36%,-4%,7.9µM*,-6%
COc1ccc(S(=O)(=O)N2CCOCC2)cc1NC(=O)c1ccc(-n2nc(C)cc2C)cc1,-2%,-13%,14%,1%,-1%
CCOC(=O)[C@]12CCCC=C1N(Cc1ccc(Cl)cc1Cl)C(=O)[C@H](CC(=O)NCc1cccc3ccccc13)C2,/,/,/,-9%,/
O=S(=O)(Nc1ccccc1)c1cccc2nsnc12,50µM*,?,?,3%,?
CN(CC(=O)Nc1cccc(F)c1)C(=O)c1cccnc1Sc1ccccc1,-4%,-1%,1%,-5%,43%
CCN(CC)c1ccc2nc3ccccc3[n+](CC)c2c1,40µM*,?,14µM*,-18%,?
Cc1ccc(-n2nc(C(=O)Nc3ccc(Cl)cn3)c3c4ccccc4n(C)c3c2=O)cc1,/,-24%,5%[59 µM],3%,-1%

# Screens: PubChem BioAssay, National Center for Advancing Translational Sciences (NCATS)
